# Reference: the supplement of paper PMC8728848
# This is one part of a sample in which the strongest signals are shown more often than they occur.
# B1: AT1G77380(17) (Arabidopsis thaliana), Q39134 (protein)
# chain: MVQNHQTVLAVDMPQTGGSKYLDDDGKNKRTGSVWTASAHIITAVIGSGVLSLAWATAQLGWLAGPVVMLLFSAVTYFTSSLLAACYRSGDPISGKRNYTYMDAVRSNLGGVKVTLCGIVQYLNIFGVAIGYTIASAISMMAIKRSNCFHKSGGKDPCHMNSNPYMIAFGLVQILFSQIPDFDQLWWLSILAAVMSFTYSSAGLALGIAQVVVNGKVKGSLTGISIGAVTETQKIWRTFQALGDIAFAYSYSIILIEIQDTVKSPPSEEKTMKKATLVSVSVTTMFYMLCGCMGYAAFGDLSPGNLLTGFGFYNPYWLLDIANAAIVIHLIGAYQVYCQPLFAFIEKQASIQFPDSEFIAKDIKIPIPGFKPLRLNVFRLIWRTVFVIITTVISMLLPFFNDVVGLLGALGFWPLTVYFPVEMYIAQKKIPRWSTRWVCLQVFSLGCLVVSIAAAAGSIAGVLLDLKSYKPFRSEY
# Key:
# Assay in all cases: glycan array binding signal (z-score within array); higher = stronger binding
# Conditions in all cases: glycan notation: IUPAC condensed, linker removed
# [1] = target: Fuc(a1-2)Gal
# In short: (§1)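 Glycan array data came from 3228 arrays in the Consortium for Functional Glycomics database, and only arrays with an available protein sequence were kept. Glycan names were put into IUPAC-condensed notation, and columns mapping to the same glycan were averaged. The binding signal is a within-array Z-score, averaged across arrays of one protein sequence run at different concentrations or buffers and across linkers. A negative Z-score can be read as non-binding.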
# [2] = target: Fuc(a1-2)Gal(b1-3)GalNAc(a1-3)[Fuc(a1-2)]Gal(b1-4)GlcNAc
# In short: as §1
# [3] = target: Fuc(a1-2)Gal(b1-3)GlcNAc(b1-3)[Neu5Ac(a2-6)Gal(b1-4)GlcNAc(b1-6)]Gal(b1-4)Glc
# In short: as §1
# [4] = target: Fuc(a1-2)Gal(b1-4)GlcNAc(b1-2)Man(a1-3)[Fuc(a1-2)Gal(b1-4)GlcNAc(b1-2)Man(a1-6)]Man(b1-4)GlcNAc(b1-4)GlcNAc
# In short: as §1
# [5] = target: Fuc(a1-2)Gal(b1-4)GlcNAc(b1-3)[Fuc(a1-3)[Gal(b1-4)]GlcNAc(b1-6)]Gal(b1-4)Glc
# In short: as §1
# [6] = target: Fuc(a1-2)Gal(b1-4)GlcNAc(b1-6)GalNAc
# In short: as §1
# [7] = target: Fuc(a1-2)[Gal(a1-3)]Gal(b1-4)GlcNAc(b1-6)GalNAc
# In short: as §1
# [8] = target: Fuc(a1-2)[GalNAc(a1-3)]Gal(b1-3)GalNAc(b1-3)Gal(a1-4)Gal(b1-4)Glc
# In short: as §1
# [9] = target: Fuc(a1-2)[GalNAc(a1-3)]Gal(b1-3)GlcNAc(b1-2)Man(a1-3)[Fuc(a1-2)[GalNAc(a1-3)]Gal(b1-3)GlcNAc(b1-2)Man(a1-6)]Man(b1-4)GlcNAc(b1-4)[Fuc(a1-6)]GlcNAc
# In short: as §1
# [10] = target: Fuc(a1-2)[GalNAc(a1-3)]Gal(b1-4)GlcNAc(b1-2)Man
# In short: as §1
# [11] = target: Fuc(a1-3)[Gal(b1-4)]GlcNAc(b1-3)Gal(b1-4)[Fuc(a1-3)]GlcNAc
# In short: as §1
# [12] = target: Fuc(a1-3)[Gal(b1-4)]GlcNAc(b1-3)GalNAc
# In short: as §1
# [13] = target: Fuc(a1-3)[Gal(b1-4)]GlcNAc(b1-6)[Gal(b1-3)GlcNAc(b1-3)]Gal(b1-4)Glc
# In short: as §1
# [14] = target: Gal(a1-3)Gal(b1-3)GlcNAc(b1-6)GalNAc
# In short: as §1
# [15] = target: Gal(a1-3)[Gal(a1-4)]Gal(b1-4)GlcNAc
# In short: as §1
# [16] = target: Gal(a1-6)Glc
# In short: as §1
# [17] = target: Gal(b1-3)GalNAc(b1-3)Gal
# In short: as §1
# [18] = target: Gal(b1-3)GlcNAc(b1-2)Man(a1-3)[Gal(b1-3)GlcNAc(b1-2)Man(a1-6)]Man(b1-4)GlcNAc(b1-4)[Fuc(a1-6)]GlcNAc
# In short: as §1
# [19] = target: Gal(b1-3)GlcNAc(b1-3)Gal(b1-4)GlcNAc(b1-6)[Gal(b1-3)GlcNAc(b1-3)]Gal(b1-4)Glc
# In short: as §1
# [20] = target: Gal(b1-4)GlcNAc
# In short: as §1
# [21] = target: Gal(b1-4)GlcNAc(a1-6)Gal(b1-4)GlcNAc
# In short: as §1
# [22] = target: Gal(b1-4)GlcNAc(b1-2)Man(a1-3)[GlcNAc(b1-2)Man(a1-6)]Man(b1-4)GlcNAc(b1-4)GlcNAc
# In short: as §1
# [23] = target: Gal(b1-4)GlcNAc(b1-3)[Fuc(a1-3)GlcNAc(b1-6)]Gal(b1-4)Glc
# In short: as §1
# [24] = target: Gal(b1-4)GlcNAc(b1-6)Gal(b1-4)GlcNAc
# In short: as §1
# [25] = target: Gal3S(b1-4)[Fuc(a1-3)]Glc6S
# In short: as §1
# [26] = target: Gal3S(b1-4)[Fuc(a1-3)]GlcNAc
# In short: as §1
# [27] = target: Gal6P(b1-4)GlcNAc
# In short: as §1
# [28] = target: Gal6S(b1-3)GlcNAc
# In short: as §1
# [29] = target: Gal6S(b1-4)Glc6S
# In short: as §1
# [30] = target: GalNAc(a1-3)GalNAc(b1-3)Gal(a1-4)Gal(b1-4)Glc
# In short: as §1
# [31] = target: GalNAc(b1-4)GlcNAc
# In short: as §1
# [32] = target: GalNAc(b1-4)GlcNAc(b1-2)Man(a1-3)[GalNAc(b1-4)GlcNAc(b1-2)Man(a1-6)]Man(b1-4)GlcNAc(b1-4)GlcNAc
# In short: as §1
# [33] = target: GalNAc3S(b1-4)GlcNAc3S
# In short: as §1
# [34] = target: Glc(b1-4)Glc
# In short: as §1
# [35] = target: GlcNAc(b1-2)Man(a1-3)[GlcNAc(b1-4)][GlcNAc(b1-2)Man(a1-6)]Man(b1-4)GlcNAc(b1-4)GlcNAc
# In short: as §1
# [36] = target: GlcNAc(b1-2)[GlcNAc(b1-6)]Man(a1-6)[GlcNAc(b1-4)][GlcNAc(b1-2)Man(a1-3)]Man(b1-4)GlcNAc(b1-4)GlcNAc
# In short: as §1
# [37] = target: GlcNAc(b1-3)Gal(b1-4)GlcNAc(b1-3)Gal(b1-4)GlcNAc(b1-2)[GlcNAc(b1-3)Gal(b1-4)GlcNAc(b1-3)Gal(b1-4)GlcNAc(b1-6)]Man(a1-6)[GlcNAc(b1-3)Gal(b1-4)GlcNAc(b1-3)Gal(b1-4)GlcNAc(b1-2)Man(a1-3)]Man(b1-4)GlcNAc(b1-4)[Fuc(a1-6)]GlcNAc
# In short: as §1
# [38] = target: GlcNAc(b1-3)Gal(b1-4)GlcNAc(b1-3)Gal(b1-4)GlcNAc(b1-3)GalNAc
# In short: as §1
# [39] = target: GlcNAc(b1-6)GalNAc
# In short: as §1
# [40] = target: Kdn(a2-3)Gal(b1-4)Glc
# In short: as §1
# [41] = target: Man(a1-2)Man(a1-3)[Man(a1-2)Man(a1-6)]Man(a1-6)[Man(a1-2)Man(a1-2)Man(a1-3)]Man(b1-4)GlcNAc(b1-4)GlcNAc
# In short: as §1
# [42] = target: Man(a1-2)Man(a1-6)[Man(a1-3)]Man(a1-6)[Man(a1-2)Man(a1-2)Man(a1-3)]Man
# In short: as §1
# [43] = target: Man(a1-3)[Man(a1-6)]Man(a1-6)[Man(a1-3)]Man
# In short: as §1
# [44] = target: Man(a1-6)Man
# In short: as §1
# [45] = target: Neu5Ac(a2-3)Gal(b1-3)GlcNAc(b1-2)Man(a1-3)[Neu5Ac(a2-3)Gal(b1-3)GlcNAc(b1-2)Man(a1-6)]Man(b1-4)GlcNAc(b1-4)GlcNAc
# In short: as §1
# [46] = target: Neu5Ac(a2-3)Gal(b1-3)GlcNAc6S
# In short: as §1
# [47] = target: Neu5Ac(a2-3)Gal(b1-4)GlcNAc(b1-3)Gal(b1-3)GlcNAc
# In short: as §1
# [48] = target: Neu5Ac(a2-3)Gal(b1-4)GlcNAc6S
# In short: as §1
# [49] = target: Neu5Ac(a2-6)Gal(b1-4)GlcNAc(b1-2)Man(a1-3)Man(b1-4)GlcNAc(b1-4)GlcNAc
# In short: as §1
# [50] = target: Neu5Ac(a2-6)Gal(b1-4)GlcNAc(b1-2)Man(a1-3)[Man(a1-6)]Man(b1-4)GlcNAc(b1-4)GlcNAc
# In short: as §1
# [51] = target: Neu5Ac(a2-6)GlcNAc(b1-4)GlcNAc(b1-4)GlcNAc
# In short: as §1
# [52] = target: Neu5Ac(a2-8)Neu5Ac(a2-3)Gal(b1-3)GalNAc(b1-4)[Neu5Ac(a2-8)Neu5Ac(a2-3)]Gal(b1-4)Glc
# In short: as §1
# [53] = target: Neu5Ac(a2-8)Neu5Ac(a2-3)[Gal(b1-3)GalNAc(b1-4)]Gal(b1-4)Glc
# In short: as §1
# [54] = target: Neu5Gc(a2-3)Gal(b1-4)[Fuc(a1-3)]GlcNAc
# In short: as §1
binder,measurement,setting,value
B1,glycan array binding signal (z-score),[1],2.99
same,glycan array binding signal (z-score),[2],2.89
same,glycan array binding signal (z-score),[3],-0.856
same,glycan array binding signal (z-score),[4],-0.43
same,glycan array binding signal (z-score),[5],2.76
same,glycan array binding signal (z-score),[6],-0.513
same,glycan array binding signal (z-score),[7],-0.886
same,glycan array binding signal (z-score),[8],4.03
same,glycan array binding signal (z-score),[9],-0.716
same,glycan array binding signal (z-score),[10],1.32
same,glycan array binding signal (z-score),[11],-0.28
same,glycan array binding signal (z-score),[12],0.285
same,glycan array binding signal (z-score),[13],2.75
same,glycan array binding signal (z-score),[14],-0.733
same,glycan array binding signal (z-score),[15],3.09
same,glycan array binding signal (z-score),[16],-0.766
same,glycan array binding signal (z-score),[17],-0.955
same,glycan array binding signal (z-score),[18],3.2
same,glycan array binding signal (z-score),[19],1.9
same,glycan array binding signal (z-score),[20],-0.639
same,glycan array binding signal (z-score),[21],2.75
same,glycan array binding signal (z-score),[22],-0.757
same,glycan array binding signal (z-score),[23],0.166
same,glycan array binding signal (z-score),[24],-0.725
same,glycan array binding signal (z-score),[25],0.338
same,glycan array binding signal (z-score),[26],-0.327
same,glycan array binding signal (z-score),[27],-0.442
same,glycan array binding signal (z-score),[28],-0.519
same,glycan array binding signal (z-score),[29],-0.34
same,glycan array binding signal (z-score),[30],-0.209
same,glycan array binding signal (z-score),[31],2.31
same,glycan array binding signal (z-score),[32],7.58
same,glycan array binding signal (z-score),[33],-0.031
same,glycan array binding signal (z-score),[34],0.66
same,glycan array binding signal (z-score),[35],-0.289
same,glycan array binding signal (z-score),[36],-0.522
same,glycan array binding signal (z-score),[37],0.854
same,glycan array binding signal (z-score),[38],-0.766
same,glycan array binding signal (z-score),[39],2.85
same,glycan array binding signal (z-score),[40],4.07
same,glycan array binding signal (z-score),[41],3.3
same,glycan array binding signal (z-score),[42],-0.524
same,glycan array binding signal (z-score),[43],-0.782
same,glycan array binding signal (z-score),[44],-0.696
same,glycan array binding signal (z-score),[45],-0.809
same,glycan array binding signal (z-score),[46],0.954
same,glycan array binding signal (z-score),[47],-1.04
same,glycan array binding signal (z-score),[48],-0.786
same,glycan array binding signal (z-score),[49],-0.792
same,glycan array binding signal (z-score),[50],-0.896
same,glycan array binding signal (z-score),[51],0.349
same,glycan array binding signal (z-score),[52],-0.862
same,glycan array binding signal (z-score),[53],-0.73
same,glycan array binding signal (z-score),[54],-0.363
